Pf Dd2 inh = qHTS Primary assay for Inhibitors of Plasmodium falciparum Dd2 growth in vitro | P. falciparum Dd2 growth, SYBR Green, 72 h | Potency, µM (series often up to 28.9 µM), for the others: top-dose activity, negative = inhibition, hits mostly inhibitors | hit rate 4.3% among 120,000; active = well fitted inhibition curve with a large enough effect;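 also: plate controls were DMSO vehicle for no effect and reference drug for full effect; nearly all actives have a fitted effect of over 65% in size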
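Readout: SYBR Green fluorescence, 485 nm excitation, 535 nm emission, after ~16 h lysis at 37C. Before that, Dd2-infected red cells (2.5% hematocrit) grew 72 h with compound, 29 uM top final concentration.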
* hit, by the source's call; i = inactive; [ ] = another dose, or the depositor's remark. The sample as a whole holds a higher share of hits than the screen did. Potency is read from the fitted curve at half-maximal effect.

SMILES | Pf Dd2 inh
O=C(c1ccco1)N(Cc1cccnc1)c1nc2c(F)cccc2s1 | i
COc1ccc(Br)cc1CNC(=O)c1ccc(-n2c(C)cc3c2CCC(C)C3)cc1 (stereo not given) | 13µM*
CC(=O)NC[C@H]1C[C@@H]2CCN1C[C@@H]2c1cc(-c2ccc(F)cc2)nc(C)n1 | i
COc1ccc(CCC(=O)N2[C@@H]3CC[C@H]2CC(NC(=O)c2ccncc2)C3)cc1 (stereo not given in full) | 0%
O=C(NC1CCCC1)c1ccc2c(c1)N(Cc1ccc(F)cc1)C(=O)c1ccccc1S2 | i
CCOC(=O)CCNC(=O)N1CCC[C@H](n2c(=O)n(CC3CC3)c3cccnc32)C1 | -15%
COc1ccccc1CNC(=O)C1Cn2cccc2C(=O)N1Cc1cccnc1 (stereo not given) | 4.5µM*
COc1ccccc1-c1cc([C@H]2CN3CC[C@H]2C[C@@H]3COC(=O)Nc2ccccc2)nc(C)n1 | i
COc1ccc(Cl)cc1NC(=O)CCC1CCCN(C(=O)c2ccoc2C)C1 (stereo not given) | 4µM*
Cc1ccc(NS(=O)(=O)c2ccc3[nH]c(=O)ccc3c2)cc1N(C)C | -16%
COc1ccccc1CCC(=O)N1CCC2(CC1)N(C)C(=O)CS2(=O)=O | 5%
Cc1cc(C(=O)N2CCC3(CC2)NCCc2c3[nH]c3ccccc23)n(C)n1 | i
CSc1nn(CC(=O)Nc2ccccc2F)c(N)c1S(=O)(=O)c1ccccc1 | 11%
CC[C@@H]1[C@@H](NC(=O)Cc2csc(C(C)=O)c2)[C@@H]2CCO[C@H]12 | -2%
COc1cc2c(cc1CCc1ccccc1)N(C(=O)CC(C)C)CC21CCN(C(C)=O)CC1 | 4µM*
C[C@@H](NC(=O)c1ccccn1)c1onc(-c2ccc(F)cc2)c1C(=O)O | 9%[44.1 µM]
O=C1N2CCCC2CN1C1CCN(Cc2ccc(C(F)(F)F)cc2)CC1 (stereo not given) | -20%
COc1ccc(-c2nc3ccccc3o2)cc1NC(=O)COc1ccc(C(C)(C)C)cc1 | 7.9µM*
COc1ccc(N2CC(c3noc(-c4cccc(OC)c4)n3)CC2=O)cc1 (stereo not given) | 15%
O=C(NCCN1CCCCC1)C1Cn2cccc2C(=O)N1Cc1cccnc1 (stereo not given) | 3%
CC(C)c1nc2c(c(-c3ccc(O)cc3)n1)CCN(C(=O)c1ccc(F)cc1)CC2 | -6%
CC(C)c1ccc(CC(=O)N2CCCc3ncc(C(=O)NCc4ccccc4)cc32)cc1 | i
OCCc1ccc(Nc2cnc3ccc(-c4cccc(CO)c4)nn23)cc1 | i
CN(CC(=O)N1CCN(CCO)CC(O)C1)Cc1ccccc1F (stereo not given) | 1%
CCOc1ccc(CN2C(=O)c3ccccc3Sc3ccc(C(=O)O)cc32)cc1 | 93%
SMILES | Pf Dd2 inh
CCOc1ccc(NC(=O)Cn2cc(C(=O)c3ccccc3)c3ccccc32)cc1 | 26%
O=C(NC1CCCCC1)c1cc2c(s1)CCN(C(=O)c1ccc(F)cc1)C2 | i
CCN(CC)C(=O)CCc1c(C)nn(-c2ccc(F)cc2)c1Oc1ccccc1F | i
O=C(NC1CCN(c2cc(-c3ccc(F)cc3)[nH]n2)CC1)c1cc(F)ccc1Cl | i
CCCN1CC[C@H]2COC(=O)N2c2cc(F)ccc2C1 | i
CCC(C)C(=O)N1CCC2(CC1)CN(Cc1ccc(OC)cc1)C2=O (stereo not given) | -1%
CCn1cnnc1CCNC(=O)c1cc(-c2ccc(C)cc2)nc2ccccc12 | -11%
O=c1[nH]ccn1C1CCN(Cc2cccnc2)CC1 | -5%[44.1 µM]
OCc1cccc(-c2ccc3ncc(Nc4ccc(OCCN5CCCC5)cc4)n3n2)c1 | 0.79µM*
COc1ccc(N2CCC(NC(=O)c3cccc(N(C)C)c3)C2=O)cc1 (stereo not given) | -2%
Cc1ccc(C2=NC3(CCN(C(=O)c4c[nH]c5ccccc45)CC3)ON2)cc1 | -13%
Cc1nnc(N2CCC(CO)(CN3CCCC3)CC2)c2ccccc12 | i
COc1cccc(C(=O)N2CC3CC(C2)[C@H]2CCCC(=O)N2C3)c1 (stereo not given in full) | -5%
COCc1noc(CCNC(=O)c2ccc(C)c(N3CCNC3=O)c2)n1 | 1%
O=C(O)C[C@@H]1CCN(C(=O)C2CCC2)C[C@@H]1CCN1CCN(c2ccccn2)CC1 | -19%[44.1 µM]
Cc1ccc2c(c1)nc1n2[C@@H](CN(Cc2ccc(C(=O)O)cc2)Cc2ccc(C(=O)O)cc2)COC1 | -12%
CCOC(=O)c1ccc(NC(=O)Cn2nc(SC)c(S(=O)(=O)c3ccc(Cl)cc3)c2N)cc1 | 11µM*
CCC(CC)c1cc([C@H]2CN3CC[C@H]2C[C@@H]3CNC(=O)COc2ccccc2)nc(-c2ccncc2)n1 | 0.45µM*
Cc1ccc2oc3c(c(=O)c2c1)C(c1ccc(O)cc1)N(CCCN(C)C)C3=O (stereo not given) | 27%
Cc1n[nH]c(C)c1C(N)C(=O)N(C)Cc1ccnc2ccccc12 (stereo not given) | 3%
CNc1ccc(C)cc1C(=O)N1CCC2(CCCN(C)CC2)CC1 | 10µM*
O=C1NC2(CCCN(Cc3cccnc3)C2)COc2ccccc21 (stereo not given) | i
CCn1cc(-c2nc3cc(S(=O)(=O)NC(C)C)ccc3n2C(C)C)cn1 | -18%
O=C(c1cccnn1)N1CCC2(CCCN(C3CCOCC3)C2=O)C1 (stereo not given) | 1%
CN1CCN(C(=O)c2cccnc2)CC12CCC(=O)N(CC1CC1)CC2 (stereo not given) | -10%
SMILES | Pf Dd2 inh
CCNC(=O)N1[C@H]2CC[C@@H]1c1cnc(-c3ccccc3)nc1C2 | -21%
CC1=C[C@@H](CN2CCN(c3ncccn3)CC2)[C@H](C(C)C)C[C@H]1Cc1nnc(COc2ccc(F)cc2)o1 | 0.89µM*
COCc1noc([C@@H]2CN(C(=O)CCC(C)C)C[C@H]2CO)n1 | 2%
CC(C)CNC(=O)N1CCCCCCN(C)C(=O)[C@@H]2CCC[C@@H]21 | -4%
Cn1nccc1CN1CCC2(CC1)Cc1ccccc1NC2=O | -24%[44.1 µM]
Cc1ccc(-c2nc(-c3nnn4c3COC(c3ccccc3Cl)C4)no2)s1 (stereo not given) | i
COC(=O)[C@H](Cc1ccc(OC)cc1)NC(=O)[C@H]1CN(C(=O)c2ccc(N(C)C)cc2)CCN1C(=O)c1cccs1 | 0.14µM*
O=C(NCc1ccc2c(c1)OCO2)c1ccc2c(c1)N(Cc1cccc(Cl)c1)C(=O)c1ccccc1S2 | 10µM*
Cn1cc(CC(=O)N2CCCc3ncc(C(=O)Nc4cccc(C(F)(F)F)c4)cc32)c2ccccc21 | i
O=C(NC[C@H]1C[C@@H]2CCN1C[C@@H]2CN1CCOCC1)Nc1ccsc1 | 26%[44.1 µM]
CN(CC1CCOCC1)C(=O)Nc1cc(F)ccc1F | -24%
O=C(CN1CCCn2nc(CO)cc2C1)NCCc1ccccc1 | -12%
O=C(NCCc1cccc(F)c1)C1CCCN(C2CCN(C(=O)C3CC3)CC2)C1 (stereo not given) | -29%
CC1=C[C@@H](CNS(=O)(=O)c2cccs2)[C@H](C(C)C)C[C@H]1CC(=O)NCc1ccc(C#N)cc1 | i
COC1CCN(S(=O)(=O)N2CCCC(C)(c3ccccc3)C2)CC1 (stereo not given) | 4%
CN1CCCCCCN(C(=O)NCCc2ccccc2)[C@H]2CCC[C@H]2C1=O | -8%
COc1ccc(CCNC(=O)c2ccc3c(c2)N(Cc2ccc(Cl)cc2)C(=O)c2ccccc2S3)cc1OC | 7.9µM*
COc1ccccc1-c1cc([C@H]2CN3CC[C@H]2C[C@@H]3CNC(=O)CCC(=O)O)nc(C)n1 | 2%
CCc1noc(-c2cccn3c(CNC(=O)c4cccc(OC)c4)nnc23)n1 | i
O=C1NC2(CCCN(Cc3ccccn3)C2)COc2ccccc21 (stereo not given) | 0.63µM*
Cc1ccc(Nc2c(-c3ccccc3O)nc3ccc(Br)cn23)cc1 | -17%

Assay outcomes (PubChem)
